# This is one part of a sample in which hits are shown more often than they occur.
# Bm FixLJ act: increases Burkholderia fixLJ two-component signaling | B. multivorans fixK-promoter GFP reporter, 18 h; stronger effect = higher value | z-score (test concentration not listed) | AID 1918990 | 29,000 tested, 0.3% active;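 active = replicate mean overnight rise in green fluorescent reporter signal, 3 or more SD over negative controls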
# A number is an active result; . = inactive; ! = not active in a repeat.
SMILES,Bm FixLJ act
Cc1cc(C)c(Cn2c3ccccc3c3cnn(CC(=O)NCc4cccs4)c(=O)c32)c(C)c1,.
CCCCN1CCN(c2cc(C3CC(N)C3)nc(N)n2)CC1=O (stereo not given),.
CC(C)(NC(=O)c1cccs1)C(=O)NCC1(c2cccc(F)c2)CCOCC1,.
Cc1cn2c(=O)cc(COc3ccc(NC(=O)c4cccc(F)c4)cc3)nc2s1,.
CCCCNc1cc(NC2CCCCC2)c2c3c(onc13)-c1ccccc1C2=O,4.2
COc1cc(OC)c(NC2=C(c3ccc(C(F)(F)F)cc3)C(=O)c3ccccc32)cc1Cl,.
CC(=O)c1ccc(N2CCN(C(=O)C3CCCN(S(=O)(=O)c4ccc(Br)s4)C3)CC2)cc1 (stereo not given),.
O=C1c2ccccc2-c2onc3c(NCCO)cc(NC4CCCCC4)c1c23,.
COc1cccc(-c2nnc(-c3cc4cc(Cl)ccc4oc3=O)o2)c1,.
CN1CCN(C(=O)Cn2ncc3c4ccccc4n(Cc4ccc(Cl)cc4)c3c2=O)CC1,.
COc1ccccc1CN(CC(=O)O)C(=O)c1ccc2cccc(F)c2n1,.
CN(Cc1ccccc1)C(=O)Cn1ncc2c3ccccc3n(Cc3cccc(Cl)c3)c2c1=O,5.5
COc1ccc(OCC2CCCN(C(=O)C3CCN(C(C)=O)CC3)C2)cc1 (stereo not given),.
NC(=O)CC1CCCCN1C(=O)c1ccc(-c2cc(Cl)ccc2O)cc1 (stereo not given),.
O=c1oc2c3c(ccc2c2ccccc12)OCN(Cc1cccc(Cl)c1)C3,.
COc1ccc(Nc2cc(C(=O)NCCc3ccc(C)cc3)c3ccccc3n2)c(OC)c1,.
O=C(Nc1cccc2cccnc12)c1ccccc1[N+](=O)[O-],.
CC(C)N1CCC(NC(=O)C2OCC(=O)NC2c2cccnc2)CC1 (stereo not given),.
Cc1ccc(OCc2cc(C(=O)NCc3c(C)n[nH]c3C)oc2C)cc1,.
COc1ccccc1CCNC(=O)CCc1c(C)c2cc3c(C)c(C)oc3cc2oc1=O,.
CC(C)CN1CCN(C(=O)CCc2cccnc2)C2CS(=O)(=O)CC21 (stereo not given),.
CC(Cn1cccn1)NC(=O)COc1ccc(Cl)cc1Cl (stereo not given),.
COc1ccc(CNC(=O)c2cc(Nc3ccc(OC)cc3OC)nc3ccccc23)cc1,.
COc1ccc(-c2nn(-c3ccccc3)cc2C(=O)Nc2ccccc2OC)cc1,4.6
Cn1c(=O)c2nc3ccc(NC(=O)C(F)(F)F)cc3nc2n(C)c1=O,14
SMILES,Bm FixLJ act
O=C(Cc1ccc(NC(=O)c2ccccc2-n2cncn2)cc1)NC1CC1,.
CCSc1ncc(CN2CCOCC2CC(=O)NCC(F)(F)F)cn1 (stereo not given),.
O=C(CCc1ccncc1)N1CC2CCC(C1)N(Cc1ccccn1)C2=O (stereo not given),.
CCN1CC2(CCC1=O)CCN(C(=O)Nc1cccc(C)c1C)CC2,.
Cc1noc(-c2ccnc(NC3CCCN(C(=O)c4ccccc4)C3)c2)n1 (stereo not given),.
CCN(CCn1cccn1)C(=O)Nc1ccccc1OC(F)(F)F,.
CCCCN(CC)CCCNC(=O)Cn1ncc2c3ccccc3n(Cc3ccccc3F)c2c1=O,.
Cc1nc(C)c(-c2cccc(C(=O)N(C)CCn3ccnc3C)c2)s1,.
Cc1ccc(S(=O)(=O)N2CCC(O)[C@@](CC3CC3)(C(=O)O)C2)cc1 (stereo not given in full),.
O=C(O)c1ccc(NC(=O)c2cn(-c3ccccc3)nc2-c2ccc(Br)cc2)cc1,.
CCCCN(C)CCCNC(=O)Cn1ncc2c3ccccc3n(Cc3cccc(Cl)c3)c2c1=O,6.4
COc1ccccc1CNC(=O)CCc1c(C)c2cc3c(C)c(C)oc3cc2oc1=O,3.5
CCN(CC)CCCNC(=O)Cn1ncc2c3ccccc3n(Cc3ccccc3)c2c1=O,.
CCCCc1cn(CC2CCN(C(=O)C3CCCCC3)CC2)nn1,.
CCC1C(=O)NCCN1C(=O)NCCOc1ccc(Cl)cc1 (stereo not given),.
Cc1ccccc1Cn1c2ccccc2c2cnn(CC(=O)NCc3cccc(Cl)c3)c(=O)c21,.
CC[C@H](NC(C)C)[C@H](O)c1ccc(O)c2[nH]c(=O)ccc12,.
COc1ccc(C2=C(Nc3ccc(C)c(C)c3)c3ccccc3C2=O)cc1,.
CS(=O)(=O)NC1CCN(C(=O)c2ccccc2-c2nc(-c3ccccc3)no2)CC1,.
O=C(Cn1ncc2c3ccccc3n(Cc3ccc(Cl)cc3)c2c1=O)NCc1cccs1,8.2
CC1CCN(C(=O)Cn2ncc3c4ccccc4n(Cc4ccc(Cl)cc4)c3c2=O)CC1,7.3
CCCCN(CC)CCCNC(=O)Cn1ncc2c3ccccc3n(C)c2c1=O,.
O=C(Cn1ncc2c3ccccc3n(Cc3ccc(Cl)cc3)c2c1=O)NCCCc1ccccc1,.
COc1ccc(CN2COc3ccc4c(-c5ccccc5)cc(=O)oc4c3C2)cc1,3.7
CCCCCCc1cc2cc(-c3nnc(-c4ccc(C)cc4)o3)c(=O)oc2cc1O,8.6
SMILES,Bm FixLJ act
CC1CCCCN1CCCNC(=O)Cn1ncc2c3ccccc3n(Cc3ccccc3F)c2c1=O (stereo not given),.
Cc1cc(C)cc(NC2=C(c3ccccc3)C(=O)c3ccccc32)c1,4
Cn1c(C(=O)N2CC(O)C(Cc3ccccn3)C2)cc2cccc(Cl)c21 (stereo not given),.
CCOc1ccc(CCCC(=O)N(C)C2C[C@@H]3CNC(=O)C[C@H]3C2)cc1C (stereo not given in full),.
O=C(NCc1cc2n(n1)CCN(S(=O)(=O)c1cn[nH]c1)C2)C1CCC1,.
Cc1noc(C)c1CCC(=O)NCCCc1csc(N)n1,.
Cc1cc(CC2CN(C(=O)c3cccc4ncccc34)CC2O)on1 (stereo not given),.
CCN1CCN(C(=O)C2(C)CCc3c(C)c(O)c(C)c(C)c3O2)CC1 (stereo not given),.
CCCN1CCN(C(=O)CCc2ccccc2)C2CS(=O)(=O)CC21 (stereo not given),.
CCN1CC2(CCC1=O)CCN(CC(=O)NCc1ccccc1)CC2,.
COc1ccc(C2(C(=O)Nc3ccc(CC(=O)NC4CC4)cc3)CC2(C)C)cc1 (stereo not given),.
CCNc1cc(N2CCN(C3CCCCC3)CC2)c2noc3c2c1C(=O)c1ccccc1-3,.
COc1ccc(/C=C(/C#N)c2nc(-c3ccc(Br)cc3)cs2)cc1,.
COc1ccccc1CNC(=O)CCc1c(C)c2ccc(OC)c(C)c2oc1=O,.
CC1CCc2noc(NC(=O)c3ccccc3[N+](=O)[O-])c2C1 (stereo not given),3.6
C=CCC(CC=C)(CNC(=O)C(=O)Nc1cccc(C(F)(F)F)c1)c1ccccc1,3.7
Cc1[nH]c2ccc(C(=O)N3CCCn4nc(C(O)C5CC5)cc4C3)cc2c1C (stereo not given),.
Cc1cc2c(c3oc(=O)c4ccccc4c13)CN(Cc1ccc(F)cc1)CO2,5.3
CCN(CC)c1ccc2cc(-c3nnc(-c4cccc(Cl)c4)o3)c(=O)oc2c1,.
CCC(C)n1c(=N)c(S(=O)(=O)c2ccccc2)cc2c(=O)n3ccccc3nc21 (stereo not given),.
Cc1n[nH]c(C)c1CCCN(C)Cc1cc(C(C)(C)C)n[nH]1,.
Cc1nnc(CNC(=O)Nc2cc3c(cc2N(C)C)n(C)c(=O)n3C)o1,.
CC(C)c1nc(CCNC(=O)N2CCCN(C(=O)c3ccco3)CC2)no1,.
Cn1c2ccccc2c2cnn(CC(=O)NCc3ccc(Cl)cc3)c(=O)c21,.
CC(C)c1ccc(/C=C(\C#N)c2nc(-c3ccc(O)cc3)cs2)cc1,8.4
O=C(CC1=CSC2=NCCCN12)NCCCc1nc2ccccc2s1,.

# Source: PubChem BioAssay (ICCB-Longwood Screening Facility, Harvard Medical School)
